Rows were chosen to be rich in hits. Some 10% of all compounds tested hit in one or more screens of this group.
ALOX12 inhib: inhibitors of human 12-lipoxygenase (ALOX12); P18054; purified 12-hLO, xylenol orange hydroperoxide absorbance; Potency, µM (highest dose often 57.1 µM), for inactives: top-dose activity change, negative = inhibition, most hits filed as inhibitors; 0.12% of 150,000 active; AID 1452; also: potency is read from the fitted curve at half-maximal effect; nearly all actives have a fitted effect of over 55% in size
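Xylenol orange chromogenic assay: hydroperoxide from 12hLO oxidises Fe(II), giving red-shifted Fe(III)-XO absorbance. Conditions: 150 nM enzyme, 40 uM arachidonic acid, 25 mM Hepes pH 7.0, 0.01% Triton X-100, 30 min, room temperature.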
GLA spleen mod: alpha-galactosidase A (human) modulation; P06280; human spleen homogenate, 4MU-alpha-Gal fluorescence, 40 min; Potency, µM (series often up to 80 µM), for the others: top-dose activity change, negative = inhibition, hits mostly inhibitors; 0.008% of 240,000 active;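 also: potency is read from the fitted curve at half-maximal effect; 0% = enzyme with vehicle and -100% = no enzyme basal signal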
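Inhibition or activation of alpha-galactosidase in human spleen homogenate is scored by 4-MU fluorescence after 40 min at 37C, pH 5.0, with 1 mM substrate. AC50s come from concentration-response fitted to the Hill equation.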
HPGD inh: HPGD (human) dehydrogenase inhibition; AID 894; 4.3% of 150,000 active; purified HPGD, NADH fluorescence kinetic, PGE2 substrate; Potency, µM, without a hit: at the highest dose activity change, negative = inhibition, most hits filed as inhibitors; P15428; active = well fitted inhibition curve with a large enough effect, not every such curve was filed as active; inconclusive = small, poorly fitted or top-dose-only effect, or another doubt; inactive = no such curve, though single readings can be large or run the other way; also: potency is read from the fitted curve at half-maximal effect
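20 nM HPGD preincubated 15 min at room temperature with compound in 50 mM Tris-HCl pH 8, 0.01% Tween 20. Started with 1 mM NAD+ and 30 uM prostaglandin E2; NADH fluorescence (360/450 nm) read 5 times over 30-s intervals, last minus first.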
GLA inh pH 4.5: alpha-galactosidase A (human) inhibition, pH 4.5 | activity change, negative = inhibition, % at 105 µM | purified enzyme, 4-MU-alpha-Gal fluorescence, pH 4.5 | 230,000 tested, under 10 active | AID 1467 | P06280;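 also: 0% = full activity with enzyme and -100% = basal without enzyme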
Target sequence (P06280 whole entry, looked up): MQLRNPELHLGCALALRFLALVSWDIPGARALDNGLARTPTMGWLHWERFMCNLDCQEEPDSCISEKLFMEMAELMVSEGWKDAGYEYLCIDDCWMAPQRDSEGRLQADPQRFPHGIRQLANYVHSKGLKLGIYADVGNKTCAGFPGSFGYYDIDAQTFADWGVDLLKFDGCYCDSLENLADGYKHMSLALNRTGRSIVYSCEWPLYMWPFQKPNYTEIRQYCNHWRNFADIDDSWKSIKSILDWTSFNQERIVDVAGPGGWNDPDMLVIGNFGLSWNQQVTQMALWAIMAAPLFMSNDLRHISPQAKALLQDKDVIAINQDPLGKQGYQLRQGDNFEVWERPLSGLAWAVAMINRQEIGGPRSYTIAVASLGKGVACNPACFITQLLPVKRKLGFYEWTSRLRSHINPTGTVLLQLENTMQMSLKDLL
PNC inhibitor: perinucleolar compartment assembly inhibition. AID 2417. activity change (PNC), negative = inhibition, % at 10 µM. PC3M PTB-GFP, PNC prevalence imaging, 16 h; hits give low values. 3.1% of 140,000 active;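 active = readout at or below -70, meaning at least 70% loss of cells showing the perinucleolar compartment, a nuclear body marking cancer cells; inconclusive = readout between -30 and a set limit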;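 also: plate controls were DMSO wells for no effect and camptothecin positive control wells for full effect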
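PC3M cells stably expressing PTB-GFP, 750–1000 cells/well, treated 16 h at 37 °C with compound (23 nl of library stock), in duplicate. After paraformaldehyde fixation and Hoechst stain, imaged at 20x; PNC prevalence scored by image analysis.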
ALDH1A1 inh: ALDH1A1 (human) enzyme inhibition; 7.3% of 220,000 active; Potency, µM (titrated, usually from 75.3 µM), for the others: top-dose activity, negative = inhibition, hits mostly inhibitors; P00352; Purified ALDH1A1, NADH fluorescence, propionaldehyde substrate; active = well fitted inhibition curve with a large enough effect, not every such curve was filed as active; inconclusive = small, poorly fitted or top-dose-only effect, or another doubt; inactive = no such curve, though single readings can be large or run the other way;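 also: potency is read from the fitted curve at half-maximal effect; plate controls were no enzyme wells and a reference inhibitor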
Starred values were filed as active, the others as inactive; ? = inconclusive; · = not tested or not shown; [ ] = remark or other dose. Unless noted, calls follow the shape of the dose curve; as a rule, active = well fitted curve in the direction sought with a large enough effect; inconclusive = small, poorly fitted or top-dose-only effect, or another doubt; inactive = no such curve, though single readings can be large; an effect the other way counts as inactive or inconclusive. Unless noted, % is scaled to controls: 0 for no effect and ±100 for the full control effect.

SMILES	ALOX12 inhib	GLA spleen mod	HPGD inh	GLA inh pH 4.5	PNC inhibitor	ALDH1A1 inh
FC(F)(F)c1cc(-c2ccco2)nc(NCc2cccs2)n1	-14%	-5%	-16%	2	-9	8.9µM*
COC(=O)C/C=C\[C@@H](C)[C@@H](/C=N\OC[C@@H](O)COCc1ccco1)NS(=O)(=O)c1ccc(C)cc1	·	-7%[17.5 µM]	·	·	·	-6%[13.5 µM]
CC1(C)Cc2c(C#N)c(N)sc(=S)c2CS1	?	0%	-12%	-5	11	7.1µM*
CN(C)c1ccc(/C=C/c2ccc3ccccc3[n+]2C)cc1	0%	-3%	-2%	-6	5	-15%
CC(=O)c1sc(NC(=O)C2COc3ccccc3O2)nc1C (stereo not drawn)	1%	2%	-13%	-4	?	-10%
CCN(CC)S(=O)(=O)c1cc(C(=O)OCC(=O)Nc2ccc(-c3nc4ccc(C)cc4s3)cc2)ccc1F	-1%	13%	?	7	53	?
CCN(CC)S(=O)(=O)c1cccc(-c2n[nH]c(=S)n2/N=C/c2ccc(Br)cc2)c1	-1%	-7%	14µM*	-1	-20	-16%
CN(C)c1cc(Cl)c2nonc2c1N	·	-7%	·	2	·	·
Cc1nn(C(C)C(=O)Nc2sc3c(c2C#N)CCCC3)c(C)c1[N+](=O)[O-] (stereo not drawn)	-7%	7%	-4%	4	70	-10%
CS(=O)(=O)N1CCN(c2ccccc2NC(=S)NC(=O)c2cccs2)CC1	·	-5%	·	-2	·	0.45µM*
COc1ccc(N(CC(=O)Nc2cc(C)ccc2C)S(=O)(=O)c2ccccc2[N+](=O)[O-])c(OC)c1	·	3%	·	10	·	-4%
Cc1nnc(SCC(=O)NCC2CCCO2)n1-c1ccccc1 (stereo not drawn)	4%	9%	-19%	3	-118*	?
COc1cccc2oc(-c3ccccc3)cc(=O)c12	0%	-8%	?	1	·	?
CCN(CC)CCNc1nc2c(c(=O)[nH]c(=O)n2C)n1CC(O)COc1ccc(Cl)cc1Cl (stereo not drawn)	0%	3%	-20%	-7	-84*	-1%
C[C@H]1C[C@H]2[C@H]3CCC4=CC(=O)C=C[C@@]4(C)[C@]3(F)[C@H](O)C[C@]2(C)[C@@]1(O)C(=O)COP(=O)(O)O	0%[11.4 µM]	·	-1%	·	·	18%[13.5 µM]
O=C(Nc1ccc(N2CCN(C(=O)c3ccccc3)CC2)c(Cl)c1)c1ccc(Br)o1	-1%	-4%	?	2	?	?
O=C(COC(=O)c1ccc(O)cc1)Nc1ncc(Cl)cc1Cl	·	13%	·	-1	·	28µM*
CCN(CC)c1ccc(/C=C(\C#N)C(N)=O)cc1	·	-1%	·	-4	·	32µM*
CN(c1ccc(OCC(=O)N2CCOCC2)cc1)S(=O)(=O)c1ccc(Cl)cc1	·	5%	·	8	·	9%
CCOCCCNC(=O)CN1C(=O)CSc2cc(S(=O)(=O)N3CCCCCC3)ccc21	-1%	1%	·	-1	13	10µM*
c1csc(-c2noc(CN3CCc4sccc4C3)n2)c1	·	-4%	·	3	·	20µM*
O=C1Nc2ccccc2C(O)(C(=O)NCc2ccc3c(c2)OCO3)N1c1ccccc1 (stereo not drawn)	-2%	12%	-19%	-12	-12	?
CC(=O)N1CCN(C(=S)Nc2cc(S(=O)(=O)N3CCOCC3)ccc2Cl)CC1	·	0%	·	?	·	?
Cc1cccc(C)c1N1CCN(C(=O)Nc2ccc3c(c2)OCCO3)CC1	-10%	0%	-11%	-16	31	-6%
Cn1ccnc1SCC(=O)c1ccc(O)cc1	·	-8%	·	-8	·	?
Oc1ccc(Cl)cc1C=Nc1cnc2ccccc2c1	-2%[11.4 µM]	·	?	·	·	-11%[13.5 µM]
COc1cc2c(cc1OC)CN(C(=O)c1cc3ccccc3oc1=O)CC2	-1%	7%	-1%	4	-13	14%
COc1ccc(C(C)=O)cc1COc1ccc(-n2cnnn2)cc1	11%	-10%	?	-2	-1	3.5µM*
COc1cc(C(=O)N2CCN(C(=O)c3ccco3)CC2)cc(OC)c1OC	9%	4%	-4%	0	-1	?
